Consider 59 molecules from PubChem BioAssay AID624309 (Sanford-Burnham Center for Chemical Genomics, 2012).

About 260 (13%) of roughly 2,000 compounds were called active. A selection follows. A number with no mark means an inactive call. No stated cut-off is given here; in the data, active means inhibition mostly above about 42% (no sharp cut-off); inactive means mostly below about 42%.

This experiment has as its system Nicotinate mononucleotide adenylyltransferase NadD (Staphylococcus aureus N315). Description: inhibitors of S. aureus NadD, confirmation, biochemical, colorimetric, single concentration (AID 624309). The conditions noted are these: purified S. aureus NadD, colorimetric enzyme assay; at 20 µM; active compounds read high.
Take `CS(=O)(=O)c1sc2nc(-c3ccccc3)cc(-c3ccccc3)c2c1N`: the inhibition is 1.76%.

With `CCOC(=O)c1ccccc1N1C(=O)C2Sc3[nH]c(=O)sc3C(/C=C/c3ccccc3)C2C1=O` (centres undefined), the inhibition was 57.6% (active).

In the case of `O=C(CSc1nnc(-c2cccnc2)n1Cc1ccco1)c1ccc(Cl)c(Cl)c1`, the inhibition is 32.6%. With `COc1cc(C2CC(=O)N3CN(Cc4ccccc4)CSC3=C2C#N)ccc1OCc1ccccc1` (centres undefined), the inhibition was 4.07%. With `O=C1NC[C@H](Cc2ccc(O)cc2)N(C[C@@H]2CCCN2C[C@H](Cc2ccccc2)N2C[C@H](Cc3ccccc3)N(CC3CCCCC3)C(=O)C2=O)C1=O`, the inhibition is 38.1%.

For `Nc1nc2n(n1)C(c1ccco1)CC(c1ccc(Cl)c(Cl)c1)N2` (centres undefined), the inhibition was 13.2%. Turning to `Cc1cc(N2C(=O)C(O)=C(C(=O)c3ccc(C)o3)C2c2ccc(OCc3ccccc3)cc2)no1` (centres undefined), the inhibition is 51.4% (active). Take `CCOc1ccc(-c2n[nH]c(=S)n2/N=C/c2cc3c(cc2[N+](=O)[O-])OCO3)cc1`: the inhibition was 4.81%.

Turning to `O=C(COC(=O)c1cc(=O)[nH]c2ccccc12)Nc1nc(-c2cccc(Br)c2)cs1`, the inhibition is 5.44%. `COc1ccc(NS(=O)(=O)c2ccc(NC(=S)NC(=O)/C=C/c3ccc(C)cc3)cc2)nn1`: the inhibition is 58.1% (active).

Take `COc1ccc(C2=NN(C(=O)CSc3nc(=O)n4ccc(C)cc4n3)C(c3ccc(C)cc3)C2)cc1` (centres undefined): the inhibition is 18.2%. Consider `Cc1cc(C)c(S(=O)(=O)NN=C2c3ccccc3[C@H]3Cc4csc[n+]4[C@@H]23)c(C)c1`, for which the inhibition was 30.1%. With `COc1ccc(-c2nn(-c3ccccc3)cc2/C=N/Nc2ccccn2)cc1OC`, the inhibition is 5.86%. Turning to `Cn1cncc1C#Cc1c(-c2ccsc2)sc2ccccc12`, the inhibition is 9.54%. In the case of `Cc1oc2c(C)c3oc(=O)c(CC(=O)N[C@@H](CC(C)C)C(=O)N[C@@H](Cc4ccccc4)C(=O)O)c(C)c3cc2c1C`, the inhibition was 43.8%.

Consider `O=C(CSc1nc(Nc2ccccc2)nc(N2CCOCC2)n1)Nc1cc(Cl)ccc1O`, for which the inhibition is 43.2%. Take `CCN(CC)C(=O)c1sc2nc(-c3ccccc3)ccc2c1N`: the inhibition is -11.1%.

Take `Cc1ccc(N2C(=O)C3N=NN(CC(=O)N4N=C(c5cccc6ccccc56)CC4c4ccccc4)C3C2=O)cc1` (centres undefined): the inhibition was 33.1%. For `Cc1cc2nc(-c3ccco3)c(Cc3cccc(F)c3)n2c(C)c1Br`, the inhibition is 22.4%.

Turning to `Cc1ccc(C(=O)NNC(=O)c2cc3cc4ccccc4nc3s2)cc1`, the inhibition was 65.5% (active). For `Cc1ccc(Cn2c(=N)c(S(=O)(=O)c3ccc(C)cc3)cc3c(=O)n4ccccc4nc32)cc1` the value was 20.4%. For `Nc1ccc2nc3c(=O)[nH]c(=S)[nH]c3nc2c1`, the inhibition was 72.4% (active).

Consider `COCCCn1c(=O)/c(=C/c2ccccc2OC(C)C)s/c1=C(\C#N)C(=O)Nc1ccc(C(=O)O)cc1`, for which the inhibition is 12.9%. In the case of `COc1ccccc1/C=C/C=N/n1c(-c2ccc(Cl)cc2Cl)n[nH]c1=S`, the inhibition is 17.4%. On to `O=C(O)c1ccc(COCC(F)(F)F)cc1`, for which the inhibition is 10.3%. For `COc1ccc([N+](=O)[O-])cc1NC(=O)CC1SC(=Nc2cccc(C)c2C)N(/N=C(\C)c2ccc(C)cc2)C1=O` (centres undefined) the value was -2.98%; for `S=c1[nH]nc(Nc2ccccc2)s1`, 45.2%. For `NNc1cccc(C=Cc2ccccc2)cc1=O` the value was 39.5%; for `NC(CSC(c1ccccc1)(c1ccccc1)c1ccc(-c2ccccc2)cc1)C(=O)O` (centres undefined), 54.7% (active); for `NS(=O)(=O)c1ccc(NC(=O)COC(=O)c2c3c(nc4ccccc24)/C(=C\c2ccc4c(c2)OCO4)CCC3)cc1`, 74.4% (active). Consider `N#CCC(=O)Nc1ccc(C(=O)OCC(=O)Nc2sc3c(c2C#N)CCCC3)cc1`, for which the inhibition was 24.8%. For `Cc1nn2c(c1-c1ccccc1)N=C(c1ccco1)CC2c1ccccc1` (centres undefined) the value was 21.2%; for `S=c1[nH]nc(-c2cccs2)n1/N=C/c1cn(-c2ccccc2)nc1-c1ccc(Cl)cc1`, 6.28%.

As for `Cc1ccc(Cn2c(C)nc3c(c2=O)c2nc4ccccc4nc2n3Cc2ccco2)cc1`, the inhibition was 11.8%. For `O=C(NCC(=O)N1CCN(c2ccccc2O)CC1)c1ccc2ccccc2c1` the value was 34.8%. In the case of `Nc1[nH]c(=S)nc2nc(-c3ccccc3)c(-c3ccccc3)nc12`, the inhibition was 38.5%.

As for `CC(=O)Nc1ccc(C(=O)Nc2nc(-c3cc(C)n(Cc4ccccc4)c3C)cs2)cc1`, the inhibition is 14.3%. Turning to `Cc1cccc(NC(=O)c2sc3nc4c(c(-c5ccco5)c3c2N)CCC4)c1`, the inhibition is 21.1%. On to `COc1ccc(-c2nc3cnccn3c2NC2CCCCC2)cc1-c1cccc(Cl)c1`, for which the inhibition was 18.8%. With `CC(=O)Nc1ccc(Nc2cc(C)nc(Nc3ccc(NC(C)=O)cc3)n2)cc1`, the inhibition is 9.22%. On to `CCCn1c(C(C)Nc2nc(-c3ccc(C)cc3)cs2)nc2cc(Cl)c(N3CCCCC3)cc21` (centres undefined), for which the inhibition was 0.81%. For the molecule `Cc1ccc(Nc2nc(-c3sc(NC(=O)c4ccccc4)nc3C)cs2)cc1`, the inhibition was 38.5%. Take `Cc1nc(N2CCN(c3ccccn3)CC2)c2c(C)c(C(=O)Nc3ccc(F)c(Cl)c3)sc2n1`: the inhibition is 3.33%. As to `CC1(OC(=O)C2CCCC2)C(=O)C=C2C=C(c3ccc(C#N)cc3)OC=C2C1=O` (centres undefined), the inhibition is 73.5% (active). For `O=C(N/N=C/c1ccc(Cl)cc1)c1nc2ccc([N+](=O)[O-])cc2c(=O)[nH]1` the value was 9.54%; for `O=C(Nc1nnc(-c2ccccc2)o1)c1cc(-c2cccs2)nc2ccccc12`, 55.5% (active).

Turning to `Cc1ccc2nc(/C(C#N)=C\c3ccc(OC(=O)c4cccs4)cc3)[nH]c2c1`, the inhibition was 21%.

For the molecule `N#CC1=C(SCc2ccc(C#N)cc2)N=C(N)C(c2nc(-c3ccccc3)cs2)C12CCCCC2` (centres undefined), the inhibition is 24.2%.

Turning to `O=C(CSc1nc2ccccc2c(=O)[nH]1)Nc1nc(-c2ccc(Br)cc2)cs1`, the inhibition was 6.59%. Consider `O=C(COC(=O)c1ccc(Oc2ccccc2)cc1)Nc1nnc(-c2ccccc2)o1`, for which the inhibition is 72.6% (active). For `CCn1cc(C(=O)NCCCN2CCCCCC2)c(=O)c2cc(S(=O)(=O)N3CCc4ccccc4C3)ccc21` the value was -16.2%; for `COc1ccc(C(=O)Nc2cccc(/C=C(/CCC(=O)O)c3nc4ccccc4s3)c2)cc1`, 35.7%; for `CCOc1ccc2nc(/N=C/c3nc(-c4ccccc4)oc3O)sc2c1`, 5.96%. On to `COC(=O)c1ccc2nc(-c3ccc(C)cc3)c(Cc3ccc(OC)cc3C)n2c1`, for which the inhibition was 12.6%.

On to `CC(C)Oc1ccc(/C=C(\NC(=O)/C=C/c2ccco2)C(=O)NCCc2nc3ccccc3[nH]2)cc1`, for which the inhibition was 37.9%. For `Cc1ccc(-n2c(SCC(=O)N/N=C/C=C/c3ccccc3[N+](=O)[O-])nc3ccccc3c2=O)cc1` the value was 3.65%; for `CCOc1cc(/C=C2/N=C(c3ccc(C(C)(C)C)cc3)OC2=O)cc(Cl)c1OS(C)(=O)=O`, 11.4%; for `CC(C)c1ccc2c(c1)c(SC(C)(C)C)c(CC(C)(C)C(=O)O)n2Cc1ccc(Cl)cc1`, 28.1%. For `Cc1ccc(-c2cc(C(=O)N/N=C/C=C/c3ccco3)c3ccccc3n2)cc1C` the value was 4.81%.
